Assay results: PubChem BioAssay
Unmarked numbers belong to inactive results. For some assays here: Entries with a potency or affinity are not part of this list. Active and inactive are the calls of the source. Unless noted, no rule for the calls is given here.

Tests used:
[1] = antimalarial activity against Dd2 strain (AID 2302;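 active = growth inhibition above 50% at the single 2 µM test dose, taken to imply half-maximal potency below 2 µM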;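 also: 0% = DMSO untreated growth and 100% = chloroquine plus artemisinin killed control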); conditions: P. falciparum Dd2 in RBCs, LDH growth readout, 72 h; at 2 µM; stronger effect = higher value
[2] = HepG2 cytotoxicity, primary screen, cytotoxicity control for P. falciparum antimalarial project, cell-based, ATP luminescence (AID 2303;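 active = inhibition above 50%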;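 also: 0% = DMSO wells and 100% = digitonin-killed cells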); conditions: HepG2 viability, 24-48 h, at 10 µM, stronger effect = higher value
[3] = target: L-lactate dehydrogenase (Plasmodium falciparum (isolate CDC / Honduras)) (UniProt Q27743); assay: PfLDH activity inhibition – cell lysate, 3D7 strain, counter-screen for P. falciparum growth inhibition project (AID 2304);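 also: 0% = vehicle and 100% = reference inhibitor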; conditions: P. falciparum 3D7 crude extract, LDH APAD/NBT absorbance; at 2 µM; stronger effect = higher value
L-lactate dehydrogenase (Plasmodium falciparum (isolate CDC / Honduras)), sequence (Q27743 whole entry, looked up): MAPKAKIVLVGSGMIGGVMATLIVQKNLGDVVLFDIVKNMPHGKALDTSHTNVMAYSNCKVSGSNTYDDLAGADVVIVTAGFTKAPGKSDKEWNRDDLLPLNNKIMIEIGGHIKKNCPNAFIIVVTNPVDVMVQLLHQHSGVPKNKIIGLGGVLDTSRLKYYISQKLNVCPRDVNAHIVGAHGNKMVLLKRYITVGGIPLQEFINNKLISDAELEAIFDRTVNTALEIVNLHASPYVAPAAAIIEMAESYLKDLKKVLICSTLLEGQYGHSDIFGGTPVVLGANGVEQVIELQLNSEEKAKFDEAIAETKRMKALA

[4] = inhibition of 3D7 malaria parasite growth – strain 3D7 (AID 2306);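 also: 0% = DMSO wells and 100% = chloroquine plus artemisinin control wells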; conditions: P. falciparum 3D7 erythrocytic growth, LDH absorbance, 72 h; at 2 µM; stronger effect = higher value
[5] = target: Calcium-dependent protein kinase 1 (Plasmodium falciparum (isolate 3D7)) (UniProt P62344); assay: PfCDPK1 kinase inhibitors, biochemical, TCAMS library (AID 1159585; cut-off not given, nearly all actives have IC50 up to about 0.98 µM;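 also: inhibitors leave more ATP so luminescence rises with inhibition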); conditions: recombinant PfCDPK1, Kinase-Glo ATP depletion luminescence
Calcium-dependent protein kinase 1 (Plasmodium falciparum (isolate 3D7)), sequence (P62344 whole entry, looked up): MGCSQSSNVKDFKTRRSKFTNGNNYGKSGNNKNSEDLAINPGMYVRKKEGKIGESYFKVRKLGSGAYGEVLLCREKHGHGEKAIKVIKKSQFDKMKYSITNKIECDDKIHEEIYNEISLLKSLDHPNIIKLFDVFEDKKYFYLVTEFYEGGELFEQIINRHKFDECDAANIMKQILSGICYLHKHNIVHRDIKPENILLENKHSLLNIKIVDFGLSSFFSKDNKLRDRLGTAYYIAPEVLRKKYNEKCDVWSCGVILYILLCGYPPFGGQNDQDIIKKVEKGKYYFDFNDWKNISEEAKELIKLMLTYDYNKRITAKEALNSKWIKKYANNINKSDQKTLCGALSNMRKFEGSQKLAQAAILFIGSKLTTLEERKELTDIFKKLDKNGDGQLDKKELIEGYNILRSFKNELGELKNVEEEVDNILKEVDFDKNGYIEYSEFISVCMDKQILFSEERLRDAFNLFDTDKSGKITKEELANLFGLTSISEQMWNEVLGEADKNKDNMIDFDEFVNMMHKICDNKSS

[6] = target: Plasmodium falciparum protein kinase 6 (PK6, PF3D7_1337100) (UniProt Q8IDW1); assay: PfPK6 kinase inhibitors, biochemical, TCAMS library (AID 1159586); conditions: recombinant PfPK6, Kinase-Glo ATP depletion luminescence
Plasmodium falciparum protein kinase 6 (PK6, PF3D7_1337100), sequence (Q8IDW1 1-305): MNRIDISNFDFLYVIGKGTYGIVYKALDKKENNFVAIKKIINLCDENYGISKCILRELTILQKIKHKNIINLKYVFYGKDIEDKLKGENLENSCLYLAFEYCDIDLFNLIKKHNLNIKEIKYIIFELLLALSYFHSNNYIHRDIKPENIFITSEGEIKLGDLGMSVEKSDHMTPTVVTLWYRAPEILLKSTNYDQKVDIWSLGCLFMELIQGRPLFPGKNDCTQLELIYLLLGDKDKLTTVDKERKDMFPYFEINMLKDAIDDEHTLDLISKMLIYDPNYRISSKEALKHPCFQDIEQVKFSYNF

[7] = target: Protein kinase 7 (PK7), Plasmodium falciparum 3D7 (PF3D7_0213400) (UniProt Q7YTF7); assay: inhibition of Plasmodium PK7 catalytic activity – biochemical, TCAMS antimalarial set, Kinase-Glo luminescence (AID 1159587); conditions: recombinant PfPK7, Kinase-Glo ATP depletion luminescence
Protein kinase 7 (PK7), Plasmodium falciparum 3D7 (PF3D7_0213400), sequence (Q7YTF7 1-343): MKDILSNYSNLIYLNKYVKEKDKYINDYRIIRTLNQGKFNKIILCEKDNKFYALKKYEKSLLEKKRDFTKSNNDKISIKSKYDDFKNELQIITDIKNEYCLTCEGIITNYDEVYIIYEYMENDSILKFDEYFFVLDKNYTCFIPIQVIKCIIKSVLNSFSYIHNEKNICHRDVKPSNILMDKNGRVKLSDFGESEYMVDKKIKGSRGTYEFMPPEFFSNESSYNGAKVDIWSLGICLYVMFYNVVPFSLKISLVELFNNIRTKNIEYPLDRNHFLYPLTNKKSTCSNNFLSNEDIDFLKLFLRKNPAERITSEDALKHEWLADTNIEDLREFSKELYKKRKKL

[8] = target: Calcium-dependent protein kinase 4 (Plasmodium falciparum (isolate 3D7)) (UniProt Q8IBS5); assay: PfCDPK4 kinase inhibitors, biochemical, TCAMS library (AID 1159588; cut-off not given, nearly all actives have IC50 up to about 0.91 µM); conditions: recombinant PfCDPK4, Kinase-Glo ATP depletion luminescence
Calcium-dependent protein kinase 4 (Plasmodium falciparum (isolate 3D7)), sequence (Q8IBS5 whole entry, looked up): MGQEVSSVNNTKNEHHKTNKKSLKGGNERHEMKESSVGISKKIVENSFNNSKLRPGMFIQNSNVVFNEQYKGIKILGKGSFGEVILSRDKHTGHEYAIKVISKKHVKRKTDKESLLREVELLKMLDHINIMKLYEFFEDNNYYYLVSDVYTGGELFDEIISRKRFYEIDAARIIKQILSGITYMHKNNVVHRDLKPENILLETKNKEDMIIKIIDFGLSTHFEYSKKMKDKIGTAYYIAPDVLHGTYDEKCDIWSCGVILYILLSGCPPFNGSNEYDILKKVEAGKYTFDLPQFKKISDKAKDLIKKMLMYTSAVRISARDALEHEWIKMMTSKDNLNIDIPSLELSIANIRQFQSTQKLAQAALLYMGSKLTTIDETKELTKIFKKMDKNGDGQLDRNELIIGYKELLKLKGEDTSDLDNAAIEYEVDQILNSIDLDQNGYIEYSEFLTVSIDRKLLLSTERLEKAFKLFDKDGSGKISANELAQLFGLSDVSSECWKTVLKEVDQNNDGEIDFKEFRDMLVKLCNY

CC(C)CCNC(=O)[C@@H]1[C@H]2C(=O)N(C3CCCCC3)C(=O)[C@H]2[C@H]2C=C[C@@H]3C(c4ccc(C(C)(C)C)cc4)=NO[C@@H]3N21
growth inhibition [1]: 48%
inhibition [2]: -4%
inhibition [3]: -2%
growth inhibition [4]: 96% (active)
outcome [5]: inactive
outcome [6]: inactive
outcome [7]: inactive
outcome [8]: inactive

CN1CCN(c2ccnc3cc4c(cc23)N(C(=O)Nc2ccc3c(c2)CCCC3=O)CC4)CC1
growth inhibition [1]: 64% (active)
inhibition [2]: 5%
inhibition [3]: -5%
growth inhibition [4]: 100% (active)
outcome [5]: inactive
outcome [6]: inactive
outcome [7]: inactive
outcome [8]: inactive

CC(C)COc1cc(C(=O)Nc2cnc3ccccc3c2)ccc1[N+](=O)[O-]
growth inhibition [1]: 56% (active)
inhibition [2]: 19%
inhibition [3]: -1%
growth inhibition [4]: 97% (active)
outcome [5]: inactive
outcome [6]: inactive
outcome [7]: inactive
outcome [8]: inactive

O=C(C=Cc1ccc(Cl)c(Cl)c1)NCCCCCN1CCC(CCNC(=O)C(c2ccccc2)c2ccccc2)CC1
growth inhibition [1]: 43%
inhibition [2]: 61% (active)
inhibition [3]: 4%
growth inhibition [4]: 90% (active)
outcome [5]: inactive
outcome [6]: inactive
outcome [7]: inactive
outcome [8]: inactive

CC(C)CCn1c(Sc2ccc(C#N)c([N+](=O)[O-])c2)nnc1-c1cccc(Cl)c1
growth inhibition [1]: 82% (active)
inhibition [2]: 33%
inhibition [3]: 0%
growth inhibition [4]: 96% (active)
outcome [5]: inactive
outcome [6]: inactive
outcome [7]: inactive
outcome [8]: inactive

O=C(c1ccc(-c2ccc(-c3nc4ccccc4[nH]3)s2)cc1)N1CCCCC1CN1CCC(O)C1 (stereo not given)
growth inhibition [1]: 55% (active)
inhibition [2]: 18%
inhibition [3]: 2%
growth inhibition [4]: 84% (active)
outcome [5]: inactive
outcome [6]: inactive
outcome [7]: inactive
outcome [8]: inactive

CCN(c1ccccc1)S(=O)(=O)c1ccc(OC)c(NC(=O)c2cccc(C(F)(F)F)c2)c1
growth inhibition [1]: 70% (active)
inhibition [2]: 9%
inhibition [3]: -2%
growth inhibition [4]: 90% (active)
outcome [5]: inactive
outcome [6]: inactive
outcome [7]: inactive
outcome [8]: inactive

Cc1cccc2[nH]c(-c3cc(-c4cccc(Cl)c4)cnc3N)nc12
growth inhibition [1]: 99% (active)
inhibition [2]: 32%
inhibition [3]: 2%
growth inhibition [4]: 101% (active)
outcome [5]: inactive
outcome [6]: inactive
outcome [7]: inactive
outcome [8]: inactive

Cc1cc(NN=Cc2ccccc2Cl)c2cc(F)ccc2n1
growth inhibition [1]: 4%
inhibition [2]: 5%
inhibition [3]: -2%
growth inhibition [4]: 101% (active)
outcome [5]: inactive
outcome [6]: inactive
outcome [7]: inactive
outcome [8]: inactive

FC(F)(F)c1ccc(CNCC2CCN(Cc3ccc4c(c3)OCO4)CC2)cc1
growth inhibition [1]: 12%
inhibition [2]: 27%
inhibition [3]: -5%
growth inhibition [4]: 80% (active)
outcome [5]: inactive
outcome [6]: inactive
outcome [7]: inactive
outcome [8]: inactive

Oc1c(Cl)cc(Nc2nccc(Nc3ccc(Oc4ccccc4)cc3)n2)cc1Cl
growth inhibition [1]: 26%
inhibition [2]: 8%
inhibition [3]: -5%
growth inhibition [4]: 99% (active)
outcome [5]: inactive
outcome [6]: inactive
outcome [7]: inactive
outcome [8]: inactive

Cc1ccccc1C1CCN(C2CCC(NC(=O)/C=C/c3c[nH]c4ccccc34)CC2)CC1 (stereo not given)
growth inhibition [1]: 51% (active)
inhibition [2]: 30%
inhibition [3]: 2%
growth inhibition [4]: 100% (active)
outcome [5]: inactive
outcome [6]: inactive
outcome [7]: inactive
outcome [8]: inactive

CCN(CC)CCN(Cc1ccc(-c2ccc(C(F)(F)F)cc2)cc1)C(=O)Cn1c(CCc2cccc(F)c2F)cc(=O)c(C)c1C
growth inhibition [1]: 87% (active)
inhibition [2]: 35%
inhibition [3]: -4%
growth inhibition [4]: 97% (active)
outcome [5]: inactive
outcome [6]: inactive
outcome [7]: inactive
outcome [8]: inactive

O=C(Nc1ccccc1)N1CCC(CN2CCOC(c3ccccc3)(c3ccccc3)C2)CC1
growth inhibition [1]: 98% (active)
inhibition [2]: 10%
inhibition [3]: 2%
growth inhibition [4]: 96% (active)
outcome [5]: inactive
outcome [6]: inactive
outcome [7]: inactive
outcome [8]: inactive

Cc1ccc(NC(=O)c2cc(Br)cc(N3CCCN(C)CC3)c2)cc1F
growth inhibition [1]: 1%
inhibition [2]: 15%
inhibition [3]: -2%
growth inhibition [4]: 87% (active)
outcome [5]: inactive
outcome [6]: inactive
outcome [7]: inactive
outcome [8]: inactive

CC(C)(CNC(=O)/C=C/c1ccc(Cl)c(Cl)c1)CNc1cc(=O)c2ccccc2[nH]1
growth inhibition [1]: 29%
inhibition [2]: -4%
inhibition [3]: 0%
growth inhibition [4]: 96% (active)
outcome [5]: inactive
outcome [6]: inactive
outcome [7]: inactive
outcome [8]: inactive

N#Cc1ccc(N2CCN(Cc3cccc(-c4ccc(-c5nc6ccccc6[nH]5)cc4)c3)CC2)nc1
growth inhibition [1]: 40%
inhibition [2]: 45%
inhibition [3]: -1%
growth inhibition [4]: 89% (active)
outcome [5]: inactive
outcome [6]: inactive
outcome [7]: inactive
outcome [8]: inactive

Cc1nnsc1C(=O)Nc1cccc(-c2csc(-c3nc4ccccc4[nH]3)c2)c1
growth inhibition [1]: 50% (active)
inhibition [2]: 51% (active)
inhibition [3]: 8%
growth inhibition [4]: 94% (active)
outcome [5]: inactive
outcome [6]: inactive
outcome [7]: inactive
outcome [8]: inactive

COc1ccccc1CNc1ccnc(NCCc2cccc(C(F)(F)F)c2)n1
growth inhibition [1]: 68% (active)
inhibition [2]: 39%
inhibition [3]: -4%
growth inhibition [4]: 93% (active)
outcome [5]: inactive
outcome [6]: inactive
outcome [7]: inactive
outcome [8]: inactive

CCCCCCCn1c2c(c(=N)c3c1CCC3)CCCC2
growth inhibition [1]: 98% (active)
inhibition [2]: 46%
inhibition [3]: 1%
growth inhibition [4]: 98% (active)
outcome [5]: inactive
outcome [6]: inactive
outcome [7]: inactive
outcome [8]: inactive

COc1cc(F)c2nccc([C@@H](O)CN3CCC(NCc4ccc5c(n4)NC(=O)CS5)CC3)c2c1
growth inhibition [1]: 25%
inhibition [2]: 23%
inhibition [3]: -4%
growth inhibition [4]: 103% (active)
outcome [5]: inactive
outcome [6]: inactive
outcome [7]: inactive
outcome [8]: inactive

Clc1ccc2nc(-c3cccnc3)[nH]c2c1
growth inhibition [1]: 97% (active)
inhibition [2]: -11%
inhibition [3]: 2%
growth inhibition [4]: 92% (active)
outcome [5]: inactive
outcome [6]: inactive
outcome [7]: inactive
outcome [8]: inactive

Nn1c(=O)oc2ccc(Cl)cc2c1=O
growth inhibition [1]: 96% (active)
inhibition [2]: 4%
inhibition [3]: -5%
growth inhibition [4]: 97% (active)
outcome [5]: inactive
outcome [6]: inactive
outcome [7]: inactive
outcome [8]: inactive

CCOc1cc(NC(=O)Nc2ccnc3ccccc23)cc(OC)c1
growth inhibition [1]: 73% (active)
inhibition [2]: -7%
inhibition [3]: 3%
growth inhibition [4]: 98% (active)
outcome [5]: inactive
outcome [6]: inactive
outcome [7]: inactive
outcome [8]: inactive

N#Cc1cccc(C(=O)Nc2cccc(-c3ccc(CN4CCCC4)cc3)c2)c1
growth inhibition [1]: 42%
inhibition [2]: 11%
inhibition [3]: 1%
growth inhibition [4]: 98% (active)
outcome [5]: inactive
outcome [6]: inactive
outcome [7]: inactive
outcome [8]: inactive

CCCCN(CCCC)CCCCNc1c2ccccc2nc2ccccc12
growth inhibition [1]: 100% (active)
inhibition [2]: 36%
inhibition [3]: 0%
growth inhibition [4]: 100% (active)
outcome [5]: inactive
outcome [6]: inactive
outcome [7]: inactive
outcome [8]: inactive

COc1ccc(-c2ccc(NC(=O)c3cccc(Cl)c3)cc2)cc1CN(C)CCO
growth inhibition [1]: 52% (active)
inhibition [2]: 39%
inhibition [3]: -4%
growth inhibition [4]: 89% (active)
outcome [5]: inactive
outcome [6]: inactive
outcome [7]: inactive
outcome [8]: inactive

COc1ccc(-c2ccc(NC(=O)c3cccc(F)c3)cc2)cc1CNC(C)C
growth inhibition [1]: 14%
inhibition [2]: 17%
inhibition [3]: -2%
growth inhibition [4]: 97% (active)
outcome [5]: inactive
outcome [6]: inactive
outcome [7]: inactive
outcome [8]: inactive

C=CCOC(=O)N1CCC(CNCc2cccc(-c3ccc(-c4nc5c(C)cccc5[nH]4)s3)c2)C1 (stereo not given)
growth inhibition [1]: 82% (active)
inhibition [2]: 11%
inhibition [3]: -6%
growth inhibition [4]: 101% (active)
outcome [5]: inactive
outcome [6]: inactive
outcome [7]: inactive
outcome [8]: inactive

Cc1cccc(CNc2nc(C)cc(NCCC(=O)Nc3ccccc3)n2)c1
growth inhibition [1]: 54% (active)
inhibition [2]: 15%
inhibition [3]: -3%
growth inhibition [4]: 101% (active)
outcome [5]: inactive
outcome [6]: inactive
outcome [7]: inactive
outcome [8]: inactive

COc1ccc(-n2nc(C)cc2C(=O)NCc2ccc(-c3c(C)noc3C)cc2)cc1
growth inhibition [1]: 92% (active)
inhibition [2]: 3%
inhibition [3]: 3%
growth inhibition [4]: 101% (active)
outcome [5]: inactive
outcome [6]: inactive
outcome [7]: inactive
outcome [8]: inactive

CNCCNc1nccc(N2CCc3ncnc(Nc4ccc(OCc5cccc(F)c5)c(Cl)c4)c3C2)n1
growth inhibition [1]: 98% (active)
inhibition [2]: 30%
inhibition [3]: -4%
growth inhibition [4]: 100% (active)
outcome [5]: inactive
outcome [6]: inactive
outcome [7]: inactive
outcome [8]: inactive

Cc1nc2ccc3nc(NC(=O)c4ccno4)sc3c2s1
growth inhibition [1]: 97% (active)
inhibition [2]: 6%
inhibition [3]: 1%
growth inhibition [4]: 99% (active)
outcome [5]: inactive
outcome [6]: inactive
outcome [7]: inactive
outcome [8]: inactive

COc1ccccc1CN1CCC(NC(=O)c2ccc(-c3cccc(Cl)c3)s2)CC1
growth inhibition [1]: 9%
inhibition [2]: 49%
inhibition [3]: -1%
growth inhibition [4]: 84% (active)
outcome [5]: inactive
outcome [6]: inactive
outcome [7]: inactive
outcome [8]: inactive

Cc1cc(CNCCCCCNCc2ccc(Cl)cc2)ccc1O
growth inhibition [1]: -1%
inhibition [2]: 12%
inhibition [3]: -7%
growth inhibition [4]: 98% (active)
outcome [5]: inactive
outcome [6]: inactive
outcome [7]: inactive
outcome [8]: inactive

Nc1c(I)cc(C(=O)Nc2ccc3nc4c(c(N)c3c2)CCCC4)cc1I
growth inhibition [1]: 99% (active)
inhibition [2]: 40%
inhibition [3]: 2%
growth inhibition [4]: 100% (active)
outcome [5]: inactive
outcome [6]: inactive
outcome [7]: inactive
outcome [8]: inactive

CCCNCc1ccc(-c2ccc(CN(Cc3ccc4c(c3)OCO4)C(=O)[C@H]3CCCO3)cc2)nc1
growth inhibition [1]: 39%
inhibition [2]: 18%
inhibition [3]: -3%
growth inhibition [4]: 90% (active)
outcome [5]: inactive
outcome [6]: inactive
outcome [7]: inactive
outcome [8]: inactive

COc1ccc(Cl)cc1-c1nc(C(=O)NCCN2CCCCC2)c(C(C)C)s1
growth inhibition [1]: 37%
inhibition [2]: 14%
inhibition [3]: -3%
growth inhibition [4]: 100% (active)
outcome [5]: inactive
outcome [6]: inactive
outcome [7]: inactive
outcome [8]: inactive

COc1ccc2c(NN=Cc3ccc(F)cc3)cc(C)nc2c1
growth inhibition [1]: 99% (active)
inhibition [2]: 4%
inhibition [3]: -3%
growth inhibition [4]: 101% (active)
outcome [5]: inactive
outcome [6]: inactive
outcome [7]: inactive
outcome [8]: inactive

O=C(/C=C/c1ccc(Cl)c(Cl)c1)N1CCC(CN2CCC(c3c[nH]c4cnccc34)CC2)CC1
growth inhibition [1]: 100% (active)
inhibition [2]: 39%
inhibition [3]: 7%
growth inhibition [4]: 102% (active)
outcome [5]: inactive
outcome [6]: inactive
outcome [7]: inactive
outcome [8]: inactive
